Test [1] is described as follows: NCI Yeast Anticancer Drug Screen. Data for the rad50 strain (AID 155).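 Also: 0% = growth of vehicle-only cultures of the same strain.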 The following applies: S. cerevisiae rad50 strain growth inhibition, hits give high values. The method, boiled down: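 Inhibition values express reduced yeast growth in compound-treated cultures relative to vehicle-treated controls.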
Test [2] can be described thus: NCI Yeast Anticancer Drug Screen. Data for the mec2-1 strain (AID 157). The following applies: S. cerevisiae mec2-1 strain, hits give high values. The procedure, abridged: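 Mutant yeast (mec2-1) grown with compound; growth inhibition relative to vehicle control reported.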
A short description of test [3]: NCI Yeast Anticancer Drug Screen. Data for the sgs1 mgt1 strain (AID 161).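 Also: 0% = growth of cultures given vehicle only.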 The following applies: S. cerevisiae sgs1 mgt1 strain, hits give high values. The method, boiled down: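 Yeast cells carrying a defined DNA-repair defect were exposed to test compounds. Growth inhibition was measured relative to vehicle-treated controls.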
A short description of test [4]: NCI Yeast Anticancer Drug Screen. Data for the cln2 rad14 strain (AID 165).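 Also: 0% = growth equal to vehicle treated cultures.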 The following applies: S. cerevisiae cln2 rad14 strain, hits give high values. The method, boiled down: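 Readout is yeast growth inhibition versus vehicle-treated controls, using a strain with cln2 and rad14 alterations exposed to compound.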
The nature of test [5]: NCI Yeast Anticancer Drug Screen. Data for the bub3 strain (AID 167). Particulars: S. cerevisiae bub3 mutant strain, hits give high values. The procedure, abridged:
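Steps: expose the mutant yeast strain to compound; grow alongside vehicle-treated cultures; measure growth; express inhibition against the vehicle cultures.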

Test [6] is described as follows: NCI Yeast Anticancer Drug Screen. Data for the mlh1 rad18 strain (AID 175). The following applies: S. cerevisiae mlh1 rad18 strain growth inhibition, hits give high values. The procedure, abridged:
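Genetically defined yeast (DNA repair-deficient) exposed to compounds; growth inhibition determined relative to vehicle.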

Setting [7] is: at 5.0 µM (retest, dose inferred, filed as 0.5).
Setting [8] is: at 50.0 µM (retest, dose inferred, filed as 5.0).

The values below come from PubChem BioAssay (NCI).

This is part of a sample that, as a whole, favours compounds with a hit. Of some 79,000 tested, about 15% had one in any assay. A number with no mark means an inactive call. Activity calls are given as the source filed them. Rule as the data show it: active = growth inhibition above about 70%; inactive = the rest.

As to `Oc1ccc2ccccc2c1/C=N\Sc1ccccc1`, the growth inhibition in test [1] (setting [7]) is 11%; in test [1] (setting [8]), 99% (active); in test [1] (at 50.0 µM), 97.5% (active); in test [2] (setting [7]), 18%; in test [2] (setting [8]), 99% (active); in test [2] (at 50.0 µM), 99.3% (active). Also, the growth inhibition is 15% in test [3] (setting [7]); 99% (active) in test [3] (setting [8]); 98.5% (active) in test [3] (at 50.0 µM); 7% in test [4] (setting [7]); 99% (active) in test [4] (setting [8]); 41% in test [4] (at 50.0 µM). For the same compound, the growth inhibition in test [5] (setting [7]) is -2%; in test [5] (setting [8]) it was 99% (active); in test [5] (at 50.0 µM) it was 98.1% (active); in test [6] (setting [7]), 6%; in test [6] (setting [8]), 99% (active); in test [6] (at 50.0 µM), 99% (active).

Take `CCCCC(Cc1ccccc1)(C(=O)O)c1ccccc1` (configuration not stated): the growth inhibition was 11% in test [1] (setting [7]); 98% (active) in test [1] (setting [8]); 99% (active) in test [1] (at 50.0 µM); 18% in test [2] (setting [7]); 98% (active) in test [2] (setting [8]); 98.2% (active) in test [2] (at 50.0 µM). For the same compound, the growth inhibition is 16% in test [3] (setting [7]); 99% (active) in test [3] (setting [8]); 98.9% (active) in test [3] (at 50.0 µM); 31% in test [4] (setting [7]); 99% (active) in test [4] (setting [8]); 98% (active) in test [4] (at 50.0 µM). Further, the growth inhibition was 3% in test [5] (setting [7]); 97% (active) in test [5] (setting [8]); 96% (active) in test [5] (at 50.0 µM); 14% in test [6] (setting [7]); 99% (active) in test [6] (setting [8]); 98.8% (active) in test [6] (at 50.0 µM).

For `CCCCCCCCCCCN1C(=O)c2ccccc2S1(=O)=O`, the growth inhibition is -3% in test [1] (setting [7]); 78% (active) in test [1] (setting [8]); -22.4% in test [1] (at 50.0 µM); -2% in test [2] (setting [7]); 54% in test [2] (setting [8]); 0.5% in test [2] (at 50.0 µM). Besides, the growth inhibition was 0% in test [3] (setting [7]); 80% (active) in test [3] (setting [8]); -11.4% in test [3] (at 50.0 µM); -14% in test [4] (setting [7]); 34% in test [4] (setting [8]); 58.8% in test [4] (at 50.0 µM). The growth inhibition was 0% in test [5] (setting [7]); 79% (active) in test [5] (setting [8]); 9.4% in test [5] (at 50.0 µM); 0% in test [6] (setting [7]); 95% (active) in test [6] (setting [8]); 32.4% in test [6] (at 50.0 µM).

In the case of `COc1ccc(/C=C/c2ccnc3ccccc23)cc1`, the growth inhibition in test [1] (setting [7]) is 24%; in test [1] (setting [8]), 98% (active); in test [1] (at 50.0 µM), 90.3% (active); in test [2] (setting [7]), 20%; in test [2] (setting [8]), 99% (active); in test [2] (at 50.0 µM), 92.2% (active). Also, the growth inhibition in test [3] (setting [7]) was 22%; in test [3] (setting [8]), 99% (active); in test [3] (at 50.0 µM) it was 89.7% (active); in test [4] (setting [7]) it was 25%; in test [4] (setting [8]), 96% (active); in test [4] (at 50.0 µM), 89% (active). In addition, the growth inhibition in test [5] (setting [7]) is 48%; in test [5] (setting [8]), 99% (active); in test [5] (at 50.0 µM) it was 86.5% (active); in test [6] (setting [7]), 29%; in test [6] (setting [8]), 98% (active); in test [6] (at 50.0 µM) it was 86% (active).

In the case of `CC(=O)OC(OC(C)=O)c1ccc([N+](=O)[O-])s1`, the growth inhibition in test [1] (setting [7]) is -77%; in test [1] (setting [8]) it was 100% (active); in test [1] (at 50.0 µM), 99.4% (active); in test [2] (setting [7]), -18%; in test [2] (setting [8]) it was 100% (active); in test [2] (at 50.0 µM), 99.4% (active). In addition, the growth inhibition in test [3] (setting [7]) is 10%; in test [3] (setting [8]), 100% (active); in test [3] (at 50.0 µM) it was 99.5% (active); in test [4] (setting [7]) it was 1%; in test [4] (setting [8]), 99% (active); in test [4] (at 50.0 µM), 99.1% (active). In addition, the growth inhibition in test [5] (setting [7]) was -7%; in test [5] (setting [8]) it was 100% (active); in test [5] (at 50.0 µM), 99.5% (active); in test [6] (setting [7]) it was 19%; in test [6] (setting [8]), 100% (active); in test [6] (at 50.0 µM), 99.5% (active).

As to `CCOC(=O)C(C(=O)OCC)C(=O)c1ccc2c(c1)OCO2`, the growth inhibition is 3% in test [1] (setting [7]); 83% (active) in test [1] (setting [8]); 52.4% in test [1] (at 50.0 µM); 2% in test [2] (setting [7]); 75% (active) in test [2] (setting [8]); 35.5% in test [2] (at 50.0 µM). Besides, the growth inhibition in test [3] (setting [7]) is 5%; in test [3] (setting [8]), 90% (active); in test [3] (at 50.0 µM), 86.9% (active); in test [4] (setting [7]), 10%; in test [4] (setting [8]), 21%; in test [4] (at 50.0 µM), 1.25%. The growth inhibition in test [5] (setting [7]) is 7%; in test [5] (setting [8]) it was 81% (active); in test [5] (at 50.0 µM), 89.2% (active); in test [6] (setting [7]), 4%; in test [6] (setting [8]) it was 94% (active); in test [6] (at 50.0 µM), 60.4%.

As for `NS(=O)(=O)c1ccc(N=Cc2c3ccccc3nc3cc(Cl)ccc23)cc1`, the growth inhibition was 10% in test [1] (setting [7]); 34% in test [1] (setting [8]); 46.4% in test [1] (at 50.0 µM); 12% in test [2] (setting [7]); 28% in test [2] (setting [8]); 49.1% in test [2] (at 50.0 µM). The growth inhibition in test [3] (setting [7]) was 16%; in test [3] (setting [8]), 39%; in test [3] (at 50.0 µM) it was 53.1%; in test [4] (setting [7]), 3%; in test [4] (setting [8]), 12%; in test [4] (at 50.0 µM), 8.05%. For the same compound, the growth inhibition is 19% in test [5] (setting [7]); 38% in test [5] (setting [8]); 27.6% in test [5] (at 50.0 µM); 17% in test [6] (setting [7]); 38% in test [6] (setting [8]); 58.9% in test [6] (at 50.0 µM).

With `N#Cc1ccc([N+](=O)[O-])cc1C#N`, the growth inhibition in test [1] (setting [7]) was -155%; in test [1] (setting [8]), 97% (active); in test [1] (at 50.0 µM), 99.2% (active); in test [2] (setting [7]), -46%; in test [2] (setting [8]) it was 97% (active); in test [2] (at 50.0 µM), 99.8% (active). The growth inhibition is -56% in test [3] (setting [7]); 98% (active) in test [3] (setting [8]); 99.6% (active) in test [3] (at 50.0 µM); -50% in test [4] (setting [7]); 96% (active) in test [4] (setting [8]); 97.6% (active) in test [4] (at 50.0 µM). The growth inhibition was -66% in test [5] (setting [7]); 98% (active) in test [5] (setting [8]); 97.6% (active) in test [5] (at 50.0 µM); -135% in test [6] (setting [7]); 98% (active) in test [6] (setting [8]); 99.5% (active) in test [6] (at 50.0 µM).

`O=C(O)c1c(Br)c(Br)c(Br)c(Br)c1-c1c2ccc(=O)cc-2oc2cc(O)ccc12`: the growth inhibition in test [1] (setting [7]) is 94% (active); in test [1] (setting [8]), 93% (active); in test [1] (at 50.0 µM), 84.1% (active); in test [2] (setting [7]) it was 95% (active); in test [2] (setting [8]), 96% (active); in test [2] (at 50.0 µM) it was 88.7% (active). Also, the growth inhibition was 87% (active) in test [3] (setting [7]); 96% (active) in test [3] (setting [8]); 87.1% (active) in test [3] (at 50.0 µM); 88% (active) in test [4] (setting [7]); 95% (active) in test [4] (setting [8]); 87.8% (active) in test [4] (at 50.0 µM). The growth inhibition in test [5] (setting [7]) is 91% (active); in test [5] (setting [8]), 95% (active); in test [5] (at 50.0 µM), 85.8% (active); in test [6] (setting [7]), 94% (active); in test [6] (setting [8]), 92% (active); in test [6] (at 50.0 µM) it was 83.5% (active).
